Our source for the Kd values is publication PMC5540273 (PLoS ONE, 2017).

A value given as a limit tells only on which side of the number the result lay.

As a reminder, the Kd is the free concentration of one partner at which half of the binding sites on the other are occupied at equilibrium, for simple one-to-one binding.
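Also: kd values determined as follow-up on hits from a single-replicate KINOMEscan panel screen.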

In the test on DYRK2, `CC(C)(C)OC(=O)NC1CCCN(c2cc(-c3ccc4c(N)n[nH]c4c3)nc(N)n2)C1` (stereo not shown) [GSK2286096] gave a Kd of 0.44 µM.

`FC(F)(F)c1ccc(-c2cc(-c3c[nH]nc3-c3ccccn3)ccn2)cc1` [GW599550]: the Kd in the test on EIF2AK1 was greater than 10 µM.

In turn, `Clc1cccc(-c2nc(Nc3ccncc3)c3ccccc3n2)c1` [GW873004] came in with a Kd in the test with EPHA1 greater than 10 µM.

In the case of `CCC(CC)(CC)n1cnc2c(N)ncnc21` [SKF-97620], in the test with EPHA2, the Kd is greater than 10 µM.

Take `O=C(Nc1n[nH]c2nc(-c3ccco3)c(Br)cc12)c1ccc(CN2CCCC2)cc1.O=C(O)[C@H](O)[C@@H](O)C(=O)O` [SB-742352]: the Kd in the test with EPHA4 and in the test with EPHA6 was greater than 10 µM throughout.

As to `FC(F)(F)c1ccc(-c2nn3ncccc3c2-c2ccnc(Nc3cccc(C(F)(F)F)c3)n2)cc1` [GW828205], the dissociation constant Kd in the test on EPHA4 was greater than 10 µM.
